# Laboratory results taken from the supplement of paper PMC4166925.
# ± gives the standard deviation of the averaged measurements. In all, about 33,000 sequences were measured (“E-score (dimensionless, -0.5 to 0.5)”: median about -0.046, highest 2% from about 0.36 on). The entries come from a sample that favours the highest values as a whole.
# Test system: T1, SpTbr T-box DNA-binding domain (GST fusion)
# T1 sequence: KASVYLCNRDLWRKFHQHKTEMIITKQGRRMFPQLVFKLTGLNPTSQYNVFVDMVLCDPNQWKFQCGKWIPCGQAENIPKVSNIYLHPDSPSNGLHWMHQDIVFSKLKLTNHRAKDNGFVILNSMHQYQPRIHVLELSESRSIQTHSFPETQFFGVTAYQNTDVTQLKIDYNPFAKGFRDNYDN
# Assay: PBM E-score of 8-mer (E-score (dimensionless, -0.5 to 0.5)); Tbr is Tbrain of the sea star Patiria miniata (Pm) or the sea urchin Strongylocentrotus purpuratus (Sp); higher = stronger binding preference
# Settings: the construct has about 5 more residues each side
# How it was run: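 GST-fused Tbr T-box DNA-binding domains (the whole T-box plus about five flanking residues) were expressed in BL21 E. coli at 20 °C and purified by glutathione affinity chromatography. Universal Agilent oligonucleotide arrays were made double-stranded by primer extension, incubated with 200 nM protein in PBS (pH 7.5), then scanned and quantified. Every ungapped 8-mer was scored from probe intensities. The Universal PBM Analysis Suite gave each word an enrichment E-score, averaged over duplicate arrays.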
row,Sequence,PBM E-score of 8-mer
1,TATGACAA,0.0285 ± 0.073
2,AACCTAGG,-0.0376 ± 0.091
3,AGAGCCAG,0.0237 ± 0.035
4,AAGGTGAC,0.381 ± 0.026
5,ACAGGTGA,0.373 ± 0.0074
6,GGTGTGAC,0.4822 ± 0.0041
7,GTCTCACA,0.382 ± 0.0069
8,ATATTAAT,-0.209 ± 0.078
9,GCCGACCC,-0.201 ± 0.12
10,AACCTTCC,-0.169 ± 0.048
11,CAACTCTA,-0.0379 ± 0.031
12,AGGTGACT,0.276 ± 0.001
13,CACTGGCG,0.162 ± 0.084
14,CCGTGAAA,0.245 ± 0.022
15,AATGCGAA,0.0358 ± 0.024
16,GATAACAA,0.27 ± 0.027
17,ACACGTGA,0.283 ± 0.011
18,AGAGGGAA,-0.179 ± 0.028
19,AGGGGGTG,0.269 ± 0.055
20,ACTCCGGA,-0.0213 ± 0.013
21,CTTCGCGA,0.285 ± 0.032
22,ATCAATCC,-0.172 ± 0.082
23,CAAGGTTC,0.047 ± 0.016
24,AAGTGTCA,0.46288 ± 2.8e-05
25,TACACCAA,0.0641 ± 0.095

row,Sequence,PBM E-score of 8-mer
1,AAAAGTGT,0.39 ± 0.016
2,GGTGTCAA,0.4808 ± 0.0038
3,AATAGGTA,-0.0758 ± 0.075
4,TATGATAA,-0.00343 ± 0.017
5,CATGAAGC,-0.112 ± 0.013
6,CTGTGTGC,0.000685 ± 0.012
7,CTCGCACA,0.37 ± 0.016
8,AGCGAAAA,-0.0276 ± 0.011
9,CTGTTAGA,0.11 ± 0.12
10,AGTGCTAC,0.245 ± 0.027
11,AGAGGAGA,-0.116 ± 0.043
12,AACCACGT,-0.161 ± 0.017
13,GTCAACAC,0.434 ± 0.0065
14,GCCACCCA,0.0264 ± 0.086
15,CATCCTGG,-0.0597 ± 0.01
16,CACACCGA,0.291 ± 0.036
17,AGCGAAAG,-0.123 ± 0.022
18,AGAGAAAT,-0.0136 ± 0.08
19,ATGTTAGA,-0.136 ± 0.095
20,ATCACCTC,0.387 ± 0.0097
21,ACTGTCAT,0.196 ± 0.032
22,ACCGGTAC,-0.1754 ± 0.0017
23,CGGCGTCA,0.223 ± 0.02
24,GATGCCTA,-0.279 ± 0.11
25,CCACCTAG,0.183 ± 0.046

row,Sequence,PBM E-score of 8-mer
1,AACACACC,0.326 ± 0.0067
2,ATCTCGGA,-0.276 ± 0.03
3,CCTAACAC,0.4165 ± 0.0028
4,ATGGTCCG,-0.11 ± 0.029
5,CGTCAAAG,0.228 ± 0.028
6,ATTGACAC,0.418 ± 0.0052
7,CAGACCCA,-0.0355 ± 0.018
8,AGCTTTGA,-0.239 ± 0.067
9,CCTTCACA,0.404 ± 0.0071
10,AGTGCGAC,0.341 ± 0.024
11,ACCCCTCT,-0.063 ± 0.085
12,GTGACAAA,0.38303 ± 5.7e-05
13,CTTTCGCC,-0.043 ± 0.078
14,TACACCGA,0.118 ± 0.1
15,CCGCGCGA,0.203 ± 0.03
16,AGGCTAAT,-0.255 ± 0.1
17,AACGCATA,0.0089 ± 0.0093
18,AAACTTCT,-0.146 ± 0.1
19,CTAACACA,0.354 ± 0.0043
20,ATGAGAAC,-0.0381 ± 0.053
21,AACGTGCG,0.32 ± 0.0051
22,GCCGACAA,0.161 ± 0.014
23,CAAAGGTG,0.3923 ± 0.00076
24,AAACTTCG,-0.00264 ± 0.024
25,CGTGACAC,0.38 ± 0.015

row,Sequence,PBM E-score of 8-mer
1,GTTCATCA,0.0211 ± 0.0087
2,CAAGGTAA,-0.0662 ± 0.017
3,AGTGAGAC,0.169 ± 0.04
4,TACACATA,0.168 ± 0.022
5,GACCTCCC,-0.159 ± 0.12
6,TCAAGGAA,-0.0393 ± 0.033
7,CATTCGCC,-0.147 ± 0.039
8,ACGAAGCC,-0.00822 ± 0.065
9,GATCCTCA,0.11 ± 0.055
10,GACCTCGC,0.0532 ± 0.0042
11,GCTTGTGA,0.202 ± 0.074
12,GATCGGAC,-0.287 ± 0.013
13,GCTGTGGA,0.151 ± 0.058
14,CCTGCGAA,0.367 ± 0.0099
15,CCTTGGAG,-0.1541 ± 0.00054
16,CAACACCC,0.433 ± 0.012
17,AGTGTTAT,0.372 ± 0.045
18,ACGCGCCA,0.201 ± 0.019
19,AAGGGAGA,-0.13 ± 0.033
20,CCCCAGCG,-0.148 ± 0.02
21,CACTTAGG,0.117 ± 0.04
22,GGTGTAAC,0.349 ± 0.014
23,GAGTGTCC,0.0603 ± 0.01
24,CCCTTACG,-0.0777 ± 0.068
25,AGGCTTGG,-0.225 ± 0.031

row,Sequence,PBM E-score of 8-mer
1,ACACGTGC,0.3851 ± 0.0015
2,AACCTCCC,-0.0867 ± 0.0052
3,ATAGGAGC,-0.181 ± 0.022
4,GCTTGACA,0.258 ± 0.034
5,ATATGTCG,0.139 ± 0.047
6,GCCTCACA,0.292 ± 0.0099
7,ATTCAAAT,-0.0886 ± 0.04
8,AACCTTAA,-0.218 ± 0.046
9,AAAGTGGC,0.205 ± 0.025
10,CGCGAGCA,0.275 ± 0.036
11,CCAGCACC,0.216 ± 0.04
12,AGTGTGAG,0.4646 ± 0.0021
13,CCACCACA,0.131 ± 0.073
14,TCCATCGA,-0.0839 ± 0.076
15,AGCGAAGA,0.106 ± 0.019
16,AGTCTACG,-0.209 ± 0.008
17,CTCGCAAG,0.204 ± 0.032
18,GACACGTC,0.333 ± 0.0087
19,CTAACTAG,0.0135 ± 0.086
20,AGGTTTAA,-0.0723 ± 0.017
21,AGCACCTC,0.4014 ± 0.004
22,CAACCCAG,-0.2068 ± 0.00038
23,CAACAAGG,0.0674 ± 0.0062
24,GCCACGGC,-0.0294 ± 0.015
25,ATTCACAG,0.395 ± 0.025

row,Sequence,PBM E-score of 8-mer
1,ACATGGCA,-0.0601 ± 0.028
2,ACGTGGGA,0.203 ± 0.026
3,CATTCGCA,0.384 ± 0.0068
4,ATGTGTGG,0.356 ± 0.007
5,GACTGTGC,-0.124 ± 0.033
6,AAGCTCTA,-0.245 ± 0.027
7,GGTCTCAC,0.3458 ± 0.0029
8,CACACCCC,0.419 ± 0.025
9,CAGGTGAG,0.399 ± 0.0058
10,AGGAGGTC,-0.269 ± 0.036
11,ATCGCAGC,0.0579 ± 0.024
12,CGTGTCAG,0.25651 ± 0.00017
13,AACCTCGC,0.152 ± 0.055
14,CATGCGAG,0.106 ± 0.012
15,AACTCTTG,-0.0545 ± 0.035
16,TCCGTGAA,0.16 ± 0.012
17,CGCACCTC,0.453 ± 0.016
18,CACCTTAA,0.387 ± 0.004
19,GGCAACAC,0.3658 ± 0.00072
20,GTTCGCGA,0.389 ± 0.0052
21,GTAGAGAC,-0.094 ± 0.029
22,TGCGCTAA,0.191 ± 0.035
23,AACACTCC,0.283 ± 0.039
24,ACCGTGTG,0.203 ± 0.052
25,CGCATGGC,-0.0354 ± 0.028

row,Sequence,PBM E-score of 8-mer
1,GATGACAC,0.402 ± 0.0092
2,ATAGCCCA,-0.13 ± 0.078
3,GACGTGCA,0.0705 ± 0.07
4,ATCGACAG,0.286 ± 0.005
5,GTATGCAC,0.0616 ± 0.043
6,AAGCCCGG,-0.24 ± 0.028
7,ATTGTCAG,0.0298 ± 0.045
8,AATTGGGA,-0.0875 ± 0.07
9,GAATCTGC,-0.0922 ± 0.056
10,CCCCCCCC,-0.0653 ± 0.059
11,GCGAATAC,0.228 ± 0.018
12,GTGACACA,0.403 ± 0.0044
13,CTAACACC,0.464 ± 0.005
14,TGTGCAAA,0.225 ± 0.033
15,ACCTGTCT,0.104 ± 0.0037
16,GGTGTAGA,0.35 ± 0.009
17,GGGCGTGA,0.44 ± 0.015
18,AGACCTAT,-0.142 ± 0.047
19,CGCGTCAC,0.277 ± 0.039
20,CCTCAAGA,-0.0881 ± 0.046
21,CAGTGTCG,0.266 ± 0.0072
22,CATTGTCG,0.038 ± 0.0095
